Assay outcomes deposited in PubChem by several laboratories.
Shown are actives, neighbours in structure and some others; about 4.2% of the full set was active somewhere.
PrPC TRFRET: cell surface PrPC inhibition, primary TR-FRET screen; P04156; TR-FRET read-out; inhibition, % at 13.8 µM; hit rate 0.43% among 370,000; in the data active means inhibition above about 24%; further: 0% = median of the test wells and 100% = reference compound wells
FBA Mtb inh: inhibits M. tuberculosis FBA enzyme | hit rate 2.3% among 360,000 | purified M. tuberculosis FBA, fluorescence read-out | AID 588726 | inhibition, % at 1 µM | P9WQA3; in the data active means inhibition above about 27%;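 further: 0% = vehicle and 100% = reference inhibitor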
Target sequence (P9WQA3 whole entry, looked up): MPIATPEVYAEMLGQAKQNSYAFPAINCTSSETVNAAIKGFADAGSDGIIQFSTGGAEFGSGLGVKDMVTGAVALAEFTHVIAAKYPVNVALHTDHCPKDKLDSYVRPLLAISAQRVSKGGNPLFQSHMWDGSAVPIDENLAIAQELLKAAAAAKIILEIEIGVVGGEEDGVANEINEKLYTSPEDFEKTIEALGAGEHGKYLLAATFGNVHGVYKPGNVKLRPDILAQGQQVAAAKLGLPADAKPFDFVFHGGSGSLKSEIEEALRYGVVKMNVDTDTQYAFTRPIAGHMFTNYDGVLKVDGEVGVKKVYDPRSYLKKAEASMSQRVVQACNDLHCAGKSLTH
BJeLR viability: kills HRASV12-expressing BJeLR cells; BJeLR (HRASV12) viability, CellTiter-Glo ATP luminescence, 48 h; inhibition, % (test concentration not listed); hit rate 0.17% among 300,000; in the data active means inhibition above about 50%
RecA splice inh: blocks M. tuberculosis RecA intein splicing; P9WHJ3; inhibition, % (test concentration not listed); AID 2221; hit rate 0.75% among 290,000; cell-free RecA intein splicing, fluorescence; in the data active means inhibition above about 30%;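 further: 0% = vehicle wells and 100% = reference inhibitor control wells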
GDH-TPI inh: GDH-TPI coupled enzyme inhibition counter-screen | GDH-TPI coupled enzyme counterscreen, NADH absorbance | inhibition, % at 4.8 µM | hit rate 1.2% among 360,000; in the data active means inhibition above about 30%;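 further: 0% = DMSO wells and 100% = wells lacking the enzyme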
GFP chromophore: counter-screen GFP chromophore formation inhibition. shares compounds with RecA splice inh. cell-free GFP chromophore formation, fluorescence. EC50, µM. hit rate 83% among 2,100. AID 434968; call rule not given here
Numbers without * were called inactive; ? = inconclusive; / = not tested or not shown.

SMILES	PrPC TRFRET	FBA Mtb inh	BJeLR viability	RecA splice inh	GDH-TPI inh	GFP chromophore
[O-]C1=N/[N+](=C/c2ccccc2)CC1	-7	0	5	81*	8	30*
COC(=O)c1ccccc1S(=O)(=O)N1CCC(NC(=O)c2ccccc2)CC1	-7	2	6	45*	1	>38
COc1cccc(Cn2cc(COC(=O)N3CCCC3)nn2)c1	3	/	/	/	/	/
Nc1ccn([C@@H]2O[C@H](C(=O)N[C@H](Cc3ccccc3)C(=O)N3CCSC3)[C@@H](O)[C@H]2O)c(=O)n1	-5	/	/	/	/	/
CC(NC(=O)COC(=O)c1cc(NS(=O)(=O)c2ccc(Cl)c([N+](=O)[O-])c2)ccc1O)C1CC2CCC1C2 (stereo not given)	-3	0	5	48*	4	>38
CCSc1c([N+](=O)[O-])c(=O)n(-c2ccccc2)c2ccccc12	-3	-8	0	40*	-6	>38
CC1=NN(CCC#N)C(=O)/C1=C/c1ccc(N(C)C)cc1	-4	-26	8	48*	2	11*
CCN(CC)c1ccc(/C=C2\C(=O)N(c3nnc(C)c(=O)[nH]3)N=C2C)cc1	2	-5	10	81*	11	9.5*
O=S(=O)(c1ccccc1)c1cnc2ccccc2c1	0	-2	6	-4	5	/
CC(C)=CCC/C(C)=C/Cc1c(O)ccc(C(=O)/C=C/c2ccc(O)cc2)c1O	4	-3	-8	44*	16	>38
CCCc1[nH]nc2c1C(CCC)C(C#N)=C(N)O2 (stereo not given)	10	4	-3	64*	3	35*
CCOc1ccc(Cl)cc1C(c1c(C)[nH][nH]c1=O)c1c(C)[nH][nH]c1=O	-7	-2	-2	97*	-4	0.92*
CCCc1[nH]nc2c1C(c1ccccc1OC)C(C#N)=C(N)O2 (stereo not given)	-2	-6	-8	61*	1	20*
Cc1ccccc1C(=O)OCC(=O)N(C)c1c(N)n(Cc2ccccc2)c(=O)[nH]c1=O	-2	-2	-6	/	1	/
Cc1ccc(-n2c(SCC(=O)N/N=C/C=C\c3ccccc3[N+](=O)[O-])nnc2-c2ccccc2)cc1	6	/	/	/	/	/
Cc1nn(Cc2ccccc2)c2c1C(c1cccc(Cl)c1)C(C#N)=C(N)O2 (stereo not given)	-7	1	1	73*	14	32*
CCOC(=O)/C(C#N)=C1/SC(CC)C(=O)N1c1ccc(C)cc1 (stereo not given)	6	2	-4	8	8	/
CCCCCCCCCCOC(=O)Cn1c(COc2cccc(C)c2)[n+](C)c2ccccc21	10	-4	3	55*	8	9.4*
CCCCCCC(=O)NC1CCCCN(Cc2cccc(Cl)c2)C1=O (stereo not given)	8	/	/	/	/	/
COC(=O)[C@@H]1C[C@@]2(c3ccccc3)c3ccccc3N(S(=O)(=O)c3ccccc3)[C@H]2N1C(=O)CNC/C=C(\C)CCC=C(C)C	-9	/	/	/	/	/
C[C@H]1COc2cc(N3CCCC3)ccc2S(=O)(=O)N1	5	/	/	/	/	/
Cc1cc(C)c2c(N)c(C(=O)c3cccc(Cl)c3)sc2n1	-22	2	5	-3	13	/
Cc1cc(C)c2c(c1)-c1c(ssc1=S)C(C)(C)N2C(=O)CSc1nncn1C	-14	-3	-6	46*	8	9.8*
COc1ccccc1-c1cc(C(F)(F)F)nc(S(=O)(=O)CCCC(=O)N2CCOCC2)n1	7	3	12	48*	12	16*
OC(CNCCC1C=Nc2ccccc21)Cn1c2ccc(Cl)cc2c2cc(Cl)ccc21 (stereo not given)	-8	-1	105*	48*	4	37*
SMILES	PrPC TRFRET	FBA Mtb inh	BJeLR viability	RecA splice inh	GDH-TPI inh	GFP chromophore
CC(C)Cn1c(N)c(S(=O)(=O)c2cccs2)c2nc3ccccc3nc21	5	142*	5	47*	23	29*
COc1ccc2nc(C)cc(Sc3nc4ccccc4s3)c2c1	6	-1	2	38*	-4	24*
CCCCCCCCN1C(=O)N2Cc3cc(F)ccc3C2CS1(=O)=O (stereo not given)	10	/	/	/	/	/
O=C(O)c1cccc(Nc2nc3ccccc3nc2NS(=O)(=O)c2ccccc2)c1	-2	21	/	/	20	/
COC(=O)c1cc(-c2ccccc2)c(=O)n2c1CCC2	6	/	/	/	/	/
CCOC(=O)/C(C#N)=C1\C(=O)N(Cc2ccccc2)c2ccccc21	-8	-1	2	4	20	/
Cc1cc(C(=O)c2ccccc2)c(NC(=O)CCl)s1	-11	-3	4	58*	6	17*
CCCCCCCCCCOC(=O)Cn1c(COc2ccccc2C)[n+](C)c2ccccc21	/	4	2	57*	11	7.6*
C=CCc1cccc(C=Nc2c[nH]c(=O)[nH]c2=O)c1O	-6	1	-4	/	7	>38
COC(=O)c1ccccc1NC1=C/C(=N\S(=O)(=O)c2ccc(C(=O)O)cc2)c2ccccc2C1=O	/	-7	5	63*	12	?
CCN(CC)c1ccc(C=NNC(=O)Cc2cc(=O)[nH][nH]2)c(O)c1	-8	/	/	/	/	/
COc1ccc(N(C(=O)CCl)C(C(=O)NCCc2ccccc2)c2cccs2)cc1 (stereo not given)	-5	1	114*	76*	-3	1.7*
Cc1ccc(C(=O)NC(=S)NNS(=O)(=O)c2ccc(C)cc2)cc1	-3	3	1	41*	-10	>38
Clc1cccc(CN2CCN(c3ncc(Cc4ccccc4)cn3)CC2)c1Cl	2	/	/	/	/	/
COC(=O)c1ccc(-c2cccc(CN3CCN(c4ncc(Cc5ccccc5)cn4)CC3)c2)cc1	0	/	/	/	/	/
COc1ccccc1CN(C)C(=O)C1CCCN(c2nc3ccccc3o2)C1 (stereo not given)	-3	/	/	/	/	/
COC(=O)[C@]12C[C@H](CC(=O)N3CCN(C(=O)C4CC4)CC3)C(=O)N(Cc3ccco3)C1=C[C@H](COCc1ccccc1)O[C@@H]2C	-4	/	/	/	/	/
O=C1C=C(N(CCO)Cc2ccccc2)c2ccccc2C1=O	/	0	0	88*	9	0.6*
Cc1ccc(C(c2cc(Cl)c3cccnc3c2O)N2CCN(C)CC2)cc1 (stereo not given)	/	4	4	75*	3	8.7*
C#CCOCCOCCOCCNc1nc(N2CCN(C(=O)Cn3cc(CCCN=C(N)N)nn3)CC2)nc(N2CCN(C(=O)[C@H](Cc3ccc(O)cc3)n3cc(CCO)nn3)CC2)n1	5	/	/	/	/	/
O=C(c1ccc(Cl)cc1)c1c[nH]c(C(=O)C(Cl)(Cl)Cl)c1	7	-1	8	80*	-6	3.9*
N#C/C(=C\c1cccc(O)c1)c1nc2ccccc2o1	-1	7	-3	69*	35*	21*
